# This is part of a sample that, as a whole, favours compounds with a hit. Of some 83,000 tested, about 20% had one in any assay.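 Results are percent growth after 48 hours of single-concentration exposure. 100 means growth as in untreated cells, lower positive values show inhibition; negative values down to -100 show cell death.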 Activity calls are given as the source filed them. How the source made its calls: active means growth percent below 10; inactive means the rest.
# Test system: SK-OV-3 ovarian
# Assay: NCI-60 one-dose screen, 48 h (100 = growth as untreated, 0 = no growth, -100 = all killed)
# Conditions: 10 µM unless noted
row,Structure (SMILES),growth
1,C=C1c2c(C)nn(-c3ccc(C#CCOC4OC(CO)C(O)C(O)C4O)cc3)c2N(C)C23C[C@H]1C1(C)c4c(C)nn(-c5ccc(C#CCOC6OC(CO)C(O)C(O)C6O)cc5)c4N(C)C(C)(C[C@H]12)C3 (some centres undefined),15.3% (inactive)
2,[O-]/[N+](=C\C=C\c1ccccc1)c1ccccc1,110% (inactive)
3,CN1CCN(Cc2ccc(NC(=O)c3[nH]ncc3Nc3ccnc4ccnn34)cc2)CC1,29.1% (inactive)
4,CCCOc1ccc2c(c1)CC[C@@H]1[C@@H]2CC[C@@]2(C)[C@H]1CC[C@]2(C)O,75.3% (inactive)
5,COc1ccc(C2=NN(C(=O)c3cc(OC)c(OC)c(OC)c3)C(c3ccc(C#N)cc3)C2)cc1OC (centres undefined),19.8% (inactive)
6,CO[C@H]1CC(O[C@@H]2/C(C)=C/C[C@@H]3C[C@@H](C[C@]4(CC[C@H](C)[C@@H](C5CCCCC5)O4)O3)OC(=O)[C@@H]3C=C(C)/C(=N/O)[C@H]4OC/C(=C\C=C\[C@@H]2C)[C@]43O)O[C@@H](C)C1O (some centres undefined),-98.4% (active)
7,O=C1CC(C(F)(F)F)=NN1C(=O)c1nn(-c2ccc(Cl)cc2)cc1O,75.4% (inactive)
8,CCCCc1nc(Cl)c(CO)n1Cc1ccc(-c2ccccc2-c2nn[nH]n2)cc1,106% (inactive)
9,CN(C)c1ccc2[nH]c3c(C(N)=O)cc(=O)c(=O)c=3oc2c1,82% (inactive)
10,CCC1(c2ccccc2)Oc2ccccc2-n2c(C#N)c3ccccc3c2C1=O (centres undefined),91.4% (inactive)
11,O=C1Nc2ccc(F)cc2/C1=C/c1nc(-c2ccc(F)cc2)n2ccccc12,108% (inactive)
12,COc1cc(C(=O)/C=C/c2cccnc2Nc2ccccc2)cc(OC)c1OC,-3.48% (active)
13,Fc1ccc([C@@H]2CCNC[C@H]2COc2ccc3c(c2)OCO3)cc1,90.8% (inactive)
14,CCCc1nn(C)c2c(=O)[nH]c(-c3cc(S(=O)(=O)N4CCN(C)CC4)ccc3OCC)nc12,100% (inactive)
15,COc1ccc(-c2cc(Cc3cccs3)c(=O)n(Cn3cncn3)n2)cc1,103% (inactive)
16,CC[N+](CC)(CCOCCOCC[N+](CC)(CC)Cc1ccc([N+](=O)[O-])cc1)Cc1ccc([N+](=O)[O-])cc1,112% (inactive)
17,S=C1SCN(Cc2ccccc2)CN1Cc1ccco1,96.2% (inactive)
18,O=C(CSc1nc2c(n1Nc1ccccc1)-c1ccccc1SC2)Nc1nc(-c2ccc(Cl)cc2)cs1,82.9% (inactive)
19,C=C(C)[C@@H]1C/C=C(/C=O)CC[C@@H]2O[C@@]2(C)CC/C=C(\C)CC1,106% (inactive)

row,Structure (SMILES),growth
1,CC[C@@H]1OC(=O)[C@H](C)[C@@H](O[C@H]2C[C@@](C)(OC)[C@@H](O)[C@H](C)O2)[C@H](C)[C@@H](O[C@@H]2O[C@H](C)C[C@H](N(C)C)[C@H]2O)[C@](C)(O)C[C@@H](C)[C@@H]2N[C@@H](COCCOC)O[C@H]([C@H]2C)[C@]1(C)O,109% (inactive)
2,C[n+]1c2ccccc2c(Nc2ccc(N3CCCCC3)cc2)c2[nH]c3ccccc3c21,-75.8% (active)
3,Nc1ccc2c(c1)/C(=N/O)c1cc([N+](=O)[O-])ccc1-2,81.6% (inactive)
4,COc1cc(/C=C/c2nnc(-c3cc(-c4ccccc4)n[nH]3)o2)cc(OC)c1OC,88.7% (inactive)
5,O=C(O)c1ccc(NC(=O)c2ccc(Nc3ccnc(C(F)(F)F)c3)cc2)cc1,98.9% (inactive)
6,Cc1c(C(N)=O)sc2ncn(Cc3ccccc3)c(=O)c12,106% (inactive)
7,C[C@@H]1CC[C@H]2[C@@H](C)C(O)O[C@@H]3O[C@]4(C)CC[C@@H]1[C@]32OO4 (some centres undefined),95.4% (inactive)
8,Cn1c(=O)c2c(nc(Br)n2CCC(=O)Nc2ccc(F)cc2)n(C)c1=O,83.6% (inactive)
9,N=C(N)/N=C(\CCc1nc2ccccc2[nH]1)c1nc2ccccc2[nH]1,108% (inactive)
10,CCOc1cccc(C2CC(=O)Nc3cc4c(cc32)OCO4)c1 (centres undefined),86.6% (inactive)
11,COc1ccc(C2=NNC(c3cc(Cc4ccc(O)c(C5CC(c6ccc(OC)cc6)=NN5)c4)ccc3O)C2)cc1 (centres undefined),93.9% (inactive)
12,O=C(c1ccccc1)c1ccco1,104% (inactive)
13,CCC(=O)Nc1ccccc1C#C/C=C\C#Cc1ccccc1C(F)(F)F,52.3% (inactive)
14,COc1cc(C2C=C(c3ccc(C)cc3)Nc3nc(SC)[nH]c(=O)c32)ccc1Oc1ccnc2cc(Cl)ccc12 (centres undefined),106% (inactive)
15,Cc1cc(N2CCOCC2)nc(N2CCOCC2)n1,99.2% (inactive)
16,Cc1cc(C)n(C(=O)c2nn(-c3ccc(Cl)cc3)cc2O)n1,87.5% (inactive)
17,COc1ccc(-c2nn(-c3ccccc3)cc2/C=C2\SC(=S)N(CCc3ccc(O)cc3)C2=O)cc1,98.8% (inactive)
18,CCN(CC)c1ccc(CN(CC(=O)c2ccc(Cl)c(Cl)c2)Cc2ccccc2)cc1,90% (inactive)

# Test system: IGROV1 ovarian
# Assay: as above
# Conditions: 10 µM unless noted
row,Structure (SMILES),growth
1,C=C1c2c(C)nn(-c3ccc(C#CCOC4OC(CO)C(O)C(O)C4O)cc3)c2N(C)C23C[C@H]1C1(C)c4c(C)nn(-c5ccc(C#CCOC6OC(CO)C(O)C(O)C6O)cc5)c4N(C)C(C)(C[C@H]12)C3 (some centres undefined),24.7% (inactive)
2,[O-]/[N+](=C\C=C\c1ccccc1)c1ccccc1,113% (inactive)
3,CN1CCN(Cc2ccc(NC(=O)c3[nH]ncc3Nc3ccnc4ccnn34)cc2)CC1,58.3% (inactive)
4,CCCOc1ccc2c(c1)CC[C@@H]1[C@@H]2CC[C@@]2(C)[C@H]1CC[C@]2(C)O,118% (inactive)
5,COc1ccc(C2=NN(C(=O)c3cc(OC)c(OC)c(OC)c3)C(c3ccc(C#N)cc3)C2)cc1OC (centres undefined),13.4% (inactive)
6,CO[C@H]1CC(O[C@@H]2/C(C)=C/C[C@@H]3C[C@@H](C[C@]4(CC[C@H](C)[C@@H](C5CCCCC5)O4)O3)OC(=O)[C@@H]3C=C(C)/C(=N/O)[C@H]4OC/C(=C\C=C\[C@@H]2C)[C@]43O)O[C@@H](C)C1O (some centres undefined),-47.4% (active)
7,O=C1CC(C(F)(F)F)=NN1C(=O)c1nn(-c2ccc(Cl)cc2)cc1O,88.7% (inactive)
8,CCCCc1nc(Cl)c(CO)n1Cc1ccc(-c2ccccc2-c2nn[nH]n2)cc1,104% (inactive)
9,CN(C)c1ccc2[nH]c3c(C(N)=O)cc(=O)c(=O)c=3oc2c1,32.5% (inactive)
10,CCC1(c2ccccc2)Oc2ccccc2-n2c(C#N)c3ccccc3c2C1=O (centres undefined),93.9% (inactive)
11,O=C1Nc2ccc(F)cc2/C1=C/c1nc(-c2ccc(F)cc2)n2ccccc12,97.8% (inactive)
12,COc1cc(C(=O)/C=C/c2cccnc2Nc2ccccc2)cc(OC)c1OC,-38.2% (active)
13,Fc1ccc([C@@H]2CCNC[C@H]2COc2ccc3c(c2)OCO3)cc1,72% (inactive)
14,CCCc1nn(C)c2c(=O)[nH]c(-c3cc(S(=O)(=O)N4CCN(C)CC4)ccc3OCC)nc12,112% (inactive)
15,COc1ccc(-c2cc(Cc3cccs3)c(=O)n(Cn3cncn3)n2)cc1,122% (inactive)
16,CC[N+](CC)(CCOCCOCC[N+](CC)(CC)Cc1ccc([N+](=O)[O-])cc1)Cc1ccc([N+](=O)[O-])cc1,125% (inactive)
17,S=C1SCN(Cc2ccccc2)CN1Cc1ccco1,84.4% (inactive)
18,O=C(CSc1nc2c(n1Nc1ccccc1)-c1ccccc1SC2)Nc1nc(-c2ccc(Cl)cc2)cs1,86% (inactive)
19,C=C(C)[C@@H]1C/C=C(/C=O)CC[C@@H]2O[C@@]2(C)CC/C=C(\C)CC1,986% (inactive)

row,Structure (SMILES),growth
1,CC[C@@H]1OC(=O)[C@H](C)[C@@H](O[C@H]2C[C@@](C)(OC)[C@@H](O)[C@H](C)O2)[C@H](C)[C@@H](O[C@@H]2O[C@H](C)C[C@H](N(C)C)[C@H]2O)[C@](C)(O)C[C@@H](C)[C@@H]2N[C@@H](COCCOC)O[C@H]([C@H]2C)[C@]1(C)O,108% (inactive)
2,C[n+]1c2ccccc2c(Nc2ccc(N3CCCCC3)cc2)c2[nH]c3ccccc3c21,-97% (active)
3,Nc1ccc2c(c1)/C(=N/O)c1cc([N+](=O)[O-])ccc1-2,57% (inactive)
4,COc1cc(/C=C/c2nnc(-c3cc(-c4ccccc4)n[nH]3)o2)cc(OC)c1OC,110% (inactive)
5,O=C(O)c1ccc(NC(=O)c2ccc(Nc3ccnc(C(F)(F)F)c3)cc2)cc1,105% (inactive)
6,Cc1c(C(N)=O)sc2ncn(Cc3ccccc3)c(=O)c12,2.39% (active)
7,C[C@@H]1CC[C@H]2[C@@H](C)C(O)O[C@@H]3O[C@]4(C)CC[C@@H]1[C@]32OO4 (some centres undefined),38.9% (inactive)
8,Cn1c(=O)c2c(nc(Br)n2CCC(=O)Nc2ccc(F)cc2)n(C)c1=O,107% (inactive)
9,N=C(N)/N=C(\CCc1nc2ccccc2[nH]1)c1nc2ccccc2[nH]1,114% (inactive)
10,CCOc1cccc(C2CC(=O)Nc3cc4c(cc32)OCO4)c1 (centres undefined),83.4% (inactive)
11,COc1ccc(C2=NNC(c3cc(Cc4ccc(O)c(C5CC(c6ccc(OC)cc6)=NN5)c4)ccc3O)C2)cc1 (centres undefined),35.5% (inactive)
12,O=C(c1ccccc1)c1ccco1,99.5% (inactive)
13,CCC(=O)Nc1ccccc1C#C/C=C\C#Cc1ccccc1C(F)(F)F,-21.8% (active)
14,COc1cc(C2C=C(c3ccc(C)cc3)Nc3nc(SC)[nH]c(=O)c32)ccc1Oc1ccnc2cc(Cl)ccc12 (centres undefined),90.5% (inactive)
15,Cc1cc(N2CCOCC2)nc(N2CCOCC2)n1,76.6% (inactive)
16,Cc1cc(C)n(C(=O)c2nn(-c3ccc(Cl)cc3)cc2O)n1,25.3% (inactive)
17,COc1ccc(-c2nn(-c3ccccc3)cc2/C=C2\SC(=S)N(CCc3ccc(O)cc3)C2=O)cc1,78.6% (inactive)
18,CCN(CC)c1ccc(CN(CC(=O)c2ccc(Cl)c(Cl)c2)Cc2ccccc2)cc1,107% (inactive)
